Measured values from PubChem BioAssay (EPA / NIEHS).
Where “and” joins values, the source holds several entries; their conditions need not be identical. Identical values can stand only once. The source holds several records for some structures; these can differ, active in one and inactive in another. Calls of active or inactive are those of the source. The calls were made as follows: active = hit-call score of the fitted dose curve at least 0.9, where 1 is the maximum; inactive = score below 0.9.

Experiments:
[1] = read-out: Interleukin-6 (IL6), IL6 (gene 3569); test: BSK_CASM3C_IL6: BioMAP Diversity Plus: CASM3C Assay for Interleukin-6 (IL6) Biomarker Activity for (AID 2283040); settings: primary human coronary artery smooth muscle cells; actives raise or lower the signal
[2] = read-out: Tissue plasminogen activator (tPA), PLAT (gene 5327); test: BSK_BE3C_tPA: BioMAP Diversity Plus: BE3C Assay for Tissue plasminogen activator (tPA) Biomarker Activity (AID 2283041); settings: primary human bronchial epithelial cells; actives raise or lower the signal
Procedure, shortened: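 ELISA read-out of tPA on human primary bronchial epithelial cells, 24 h post-dosing; bidirectional fit vs DMSO negative control/baseline.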

[3] = read-out: Interleukin-8 (IL8), CXCL8 (gene 3576); test: BSK_CASM3C_IL8: BioMAP Diversity Plus: CASM3C Assay for Interleukin-8 (IL8) Biomarker Activity (AID 2283042); settings: primary human coronary artery smooth muscle cells; actives raise or lower the signal;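 also: IL-8 protein level quantified by ELISA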
[4] = read-out: Human Leukocyte Antigen - DR isotype (HLADR), HLA-DRA (gene 3122); test: BSK_CASM3C_HLADR: BioMAP Diversity Plus: CASM3C Assay for Human Leukocyte Antigen - DR isotype (HLADR) Biomarker Activity (AID 2283043); settings: primary human coronary artery smooth muscle cells; actives raise or lower the signal;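 also: cell-surface HLA-DR protein level quantified by ELISA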
[5] = read-out: Macrophage colony-stimulating factor (MCSF), CSF1 (gene 1435); test: BSK_CASM3C_MCSF: BioMAP Diversity Plus: CASM3C Assay for Macrophage colony-stimulating factor (MCSF) Biomarker Activity (AID 2283044); settings: primary human coronary artery smooth muscle cells; actives raise or lower the signal;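 also: M-CSF protein amount quantified by ELISA after 24 h exposure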
[6] = read-out: Low-density lipoprotein receptor (LDLR), LDLR (gene 3949); test: BSK_CASM3C_LDLR: BioMAP Diversity Plus: CASM3C Assay for Low-density lipoprotein receptor (LDLR) Biomarker Activity (AID 2283045); settings: primary human coronary artery smooth muscle cells; actives raise or lower the signal;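 also: LDLR protein level on the cell surface quantified by ELISA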
[7] = read-out: Monocyte Chemoattractant Protein-1 (MCP1), CCL2 (gene 6347); test: BSK_CASM3C_MCP1: BioMAP Diversity Plus: CASM3C Assay for Monocyte Chemoattractant Protein-1 (MCP1) Biomarker Activity (AID 2283046); settings: primary human coronary artery smooth muscle cells; actives raise or lower the signal;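 also: MCP-1 level quantified by ELISA 24 h after dosing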
[8] = BSK_CASM3C_Proliferation: Cell Proliferation Assessment in the BioMAP Diversity Plus: CASM3C Assay (AID 2283047); settings: primary human coronary artery smooth muscle cells;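 also: sulforhodamine B total protein stain as relative cell number at 560 nm; sub-confluent cells exposed 48 h before staining; fitted both ways against DMSO so gain or loss of cell number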
[9] = read-out: Monokine induced gamma interferon (MIG), CXCL9 (gene 4283); test: BSK_CASM3C_MIG: BioMAP Diversity Plus: CASM3C Assay for Monokine induced gamma interferon (MIG) Biomarker Activity (AID 2283048); settings: primary human coronary artery smooth muscle cells; actives raise or lower the signal;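 also: MIG protein level measured by ELISA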
[10] = read-out: serum amyloid A (SAA), SAA1 (gene 6288); test: BSK_CASM3C_SAA: BioMAP Diversity Plus: CASM3C Assay for serum amyloid A (SAA) Biomarker Activity (AID 2283049); settings: primary human coronary artery smooth muscle cells; actives raise or lower the signal;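 also: SAA protein level quantified by ELISA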

Measured: AC50

CCOCN(C(=O)CCl)c1c(C)cccc1CC
active: [3] 15.8 µM | [8] 30 µM
inactive: all other assays above

ClC1C(Cl)C(Cl)C(Cl)C(Cl)C1Cl (stereo not given)
inactive: [1] | [2] | [3] | [4] | [5] | [6] | [7] | [8] | [9] | [10]
active: [5] 32.4 µM | [6] 27.8 µM | [8] 20 µM and 29.6 µM | [10] 34.8 µM

CCOC1Oc2ccc(OS(C)(=O)=O)cc2C1(C)C (stereo not given)
not listed: [2]
inactive: all other assays above

[2H]C1([2H])[n+]2ccccc2-c2cccc[n+]2C1([2H])[2H]
active: [7] 0.156 µM | [8] 10.6 µM
not listed: [2]
inactive: all other assays above

COC(=O)c1ccccc1CS(=O)(=O)NC(=O)Nc1nc(OC)cc(OC)n1
not listed: [2]
inactive: all other assays above

CCS(=O)(=O)c1cccnc1S(=O)(=O)NC(=O)Nc1nc(OC)cc(OC)n1
active: [10] 16.4 µM
not listed: [2]
inactive: all other assays above

COP(=S)(OC)Oc1ccc([N+](=O)[O-])cc1
active: [7] 0.877 µM
not listed: [2]
inactive: all other assays above

O=C1c2ccccc2C(=O)N1SC(Cl)(Cl)Cl
active: [1] 30.3 µM | [3] 38.6 µM | [4] 28.7 µM | [5] 16 µM | [7] 30 µM | [8] 18.8 µM | [9] 30.4 µM
inactive: [6] | [10]

CCCN(CCOc1c(Cl)cc(Cl)cc1Cl)C(=O)n1ccnc1
active: [8] 26.8 µM
not listed: [2]
inactive: all other assays above

CNC(=O)Oc1cccc(N=CN(C)C)c1
inactive: all assays above

O=[N+]([O-])/N=C1\NCCN1Cc1ccc(Cl)nc1
inactive: all assays above

CCC(C)(NC(=O)c1cc(Cl)c(C)c(Cl)c1)C(=O)CCl (stereo not given)
inactive: [1] | [3] | [6]
active: [2] 11 µM | [4] 17.7 µM | [5] 25.2 µM | [7] 22.9 µM | [8] 18.5 µM | [9] 17.5 µM | [10] 14.4 µM

O=S(=O)(O)C(F)(F)C(F)(F)C(F)(F)C(F)(F)C(F)(F)C(F)(F)C(F)(F)C(F)(F)F
inactive: [1] | [3] | [4] | [5] | [6] | [7] | [8] | [9] | [10]
active: [9] 47.3 µM and 52.5 µM

O=C(Nc1ccccc1)Nc1cnns1
not listed: [2]
inactive: all other assays above

CNC(=O)/C=C(\C)OP(=O)(OC)OC
not listed: [2]
inactive: all other assays above

COc1nn(CSP(=S)(OC)OC)c(=O)s1
inactive: all assays above

CCCN(CCC)c1c([N+](=O)[O-])cc(C(F)(F)F)cc1[N+](=O)[O-]
inactive: all assays above

Cc1cc(C)nc(NC(=O)NS(=O)(=O)c2ccccc2C(=O)OC2COC2)n1
inactive: all assays above

CC1(C)C(C=C(Cl)Cl)C1C(=O)OC(C#N)c1ccc(F)c(Oc2ccccc2)c1 (stereo not given)
inactive: all assays above

O=C(O)C(F)(F)C(F)(F)C(F)(F)C(F)(F)C(F)(F)C(F)(F)C(F)(F)F
active: [8] 16.6 µM | [9] 36.6 µM
inactive: [1] | [2] | [3] | [4] | [5] | [6] | [7] | [8] | [9] | [10]

O=S1OCC2C(CO1)C1(Cl)C(Cl)=C(Cl)C2(Cl)C1(Cl)Cl (stereo not given)
inactive: [1] | [6]
active: [2] 21.5 µM | [3] 29.6 µM | [4] 32.5 µM | [5] 31.5 µM | [7] 31.7 µM | [8] 32.7 µM | [9] 32.1 µM | [10] 32.7 µM

N#CN
inactive: all assays above

CC(C)N(C(=O)COc1nnc(C(F)(F)F)s1)c1ccc(F)cc1
not listed: [2]
inactive: all other assays above

OCCOc1ccccc1
active: [10] 20 µM
inactive: all other assays above

CCOc1nc(NC)nc(NC(=O)NS(=O)(=O)c2ccccc2C(=O)OC)n1
not listed: [2]
inactive: all other assays above

Oc1ccc(Cl)cc1Cc1ccccc1
inactive: [1] | [3] | [6] | [9]
active: [1] 30.5 µM [middle of 4 runs] | [3] 31.5 µM [middle of 5 runs] | [4] 31.1 µM [middle of 7 runs] | [5] 29.6 µM [middle of 7 runs] | [6] 29.1 µM [middle of 5 runs] | [7] 37.5 µM [middle of 4 runs] | [8] 32.2 µM [middle of 7 runs] | [9] 32.7 µM [middle of 6 runs] | [10] 31.1 µM [middle of 6 runs]

CNC(=O)CSP(=S)(OC)OC
not listed: [2]
inactive: all other assays above

C#CCN1C(=O)COc2cc(F)c(N3C(=O)C4=C(CCCC4)C3=O)cc21
not listed: [2]
inactive: all other assays above

COc1cc(OC)nc(NC(=O)NS(=O)(=O)c2cc(NC=O)ccc2C(=O)N(C)C)n1
not listed: [2]
inactive: all other assays above

CC(C)(C)C(O)C(Oc1ccc(Cl)cc1)n1cncn1 (stereo not given)
not listed: [2]
inactive: all other assays above

CC(C)OC(=O)Nc1cccc(Cl)c1
not listed: [2]
inactive: all other assays above

CCC(C)Nc1c([N+](=O)[O-])cc(C(C)(C)C)cc1[N+](=O)[O-] (stereo not given)
not listed: [2]
inactive: all other assays above

O=C(O)COc1ccc(Cl)cc1Cl
not listed: [2]
inactive: all other assays above

COP(=S)(OC)Oc1ccc(SC)c(C)c1
not listed: [2]
inactive: all other assays above

CC1(c2ccc(Oc3ccccc3)cc2)OC(=O)N(Nc2ccccc2)C1=O (stereo not given)
active: [8] 13.7 µM
not listed: [2]
inactive: all other assays above

Cc1[nH]c(=O)n(C(C)(C)C)c(=O)c1Cl
not listed: [2]
inactive: all other assays above

COP(=O)(OC)OC=C(Cl)Cl
active: [8] 8.32 µM
not listed: [2]
inactive: all other assays above

C[C@H]1[C@H](c2ccc(Cl)cc2)SC(=O)N1C(=O)NC1CCCCC1
active: [1] 7.98 µM | [8] 20 µM
not listed: [2]
inactive: all other assays above

COC(=O)c1ccccc1S(=O)(=O)NC(=O)N(C)c1nc(C)nc(OC)n1
not listed: [2]
inactive: all other assays above
